From publication PMC11006913

The sequences below were run against T1, NKX2-6 (Homo sapiens, UniProt A6NCS4 118-204, R150C) (assay: PBM; 200 nM protein, PBS). Details: dsDNA, one strand shown.
T1 sequence: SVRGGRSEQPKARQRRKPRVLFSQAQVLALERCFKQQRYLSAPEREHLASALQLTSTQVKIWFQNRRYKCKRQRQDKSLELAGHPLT

Sequence | binding signal
GGGGCCAC | 9.87 upbm affinity estimate (log intensity, higher = more binding, comparable within an allelic series)
AGCCCCTG | 9.59 upbm affinity estimate (log intensity, higher = more binding, comparable within an allelic series)
CACCCCGC | 9.31 upbm affinity estimate (log intensity, higher = more binding, comparable within an allelic series)
CGCCCGTC | 9.36 upbm affinity estimate (log intensity, higher = more binding, comparable within an allelic series)
GGGCCACC | 9.52 upbm affinity estimate (log intensity, higher = more binding, comparable within an allelic series)
AAGCCACG | 9.49 upbm affinity estimate (log intensity, higher = more binding, comparable within an allelic series)
ACCGACGC | 9.5 upbm affinity estimate (log intensity, higher = more binding, comparable within an allelic series)
CAAAGTGC | 11 upbm affinity estimate (log intensity, higher = more binding, comparable within an allelic series)
CCCTGCCA | 9.63 upbm affinity estimate (log intensity, higher = more binding, comparable within an allelic series)
CCCGCAGC | 9.3 upbm affinity estimate (log intensity, higher = more binding, comparable within an allelic series)
AGAGTGGC | 10.9 upbm affinity estimate (log intensity, higher = more binding, comparable within an allelic series)
GGCATCCC | 9.47 upbm affinity estimate (log intensity, higher = more binding, comparable within an allelic series)
TACAAGTA | 11.3 upbm affinity estimate (log intensity, higher = more binding, comparable within an allelic series)
ACCCGGCA | 9.55 upbm affinity estimate (log intensity, higher = more binding, comparable within an allelic series)
ACCTCCCC | 9.56 upbm affinity estimate (log intensity, higher = more binding, comparable within an allelic series)
AATCCGCC | 9.75 upbm affinity estimate (log intensity, higher = more binding, comparable within an allelic series)
TCACTCAA | 10.9 upbm affinity estimate (log intensity, higher = more binding, comparable within an allelic series)
CCCCGTTC | 9.42 upbm affinity estimate (log intensity, higher = more binding, comparable within an allelic series)
CACTTGTC | 11.4 upbm affinity estimate (log intensity, higher = more binding, comparable within an allelic series)
CGCCCCGC | 9.59 upbm affinity estimate (log intensity, higher = more binding, comparable within an allelic series)

Sequence | binding signal
CCCGCACA | 9.66 upbm affinity estimate (log intensity, higher = more binding, comparable within an allelic series)
CTACTTTA | 11 upbm affinity estimate (log intensity, higher = more binding, comparable within an allelic series)
GGGGAACC | 9.63 upbm affinity estimate (log intensity, higher = more binding, comparable within an allelic series)
CACTTCCA | 11 upbm affinity estimate (log intensity, higher = more binding, comparable within an allelic series)
AACGGGAC | 9.62 upbm affinity estimate (log intensity, higher = more binding, comparable within an allelic series)
CACTCTCA | 10.9 upbm affinity estimate (log intensity, higher = more binding, comparable within an allelic series)
CCCGCCGA | 9.28 upbm affinity estimate (log intensity, higher = more binding, comparable within an allelic series)
CGCCTACA | 9.72 upbm affinity estimate (log intensity, higher = more binding, comparable within an allelic series)
AAAGTGAG | 10.8 upbm affinity estimate (log intensity, higher = more binding, comparable within an allelic series)
AAACGGCC | 9.82 upbm affinity estimate (log intensity, higher = more binding, comparable within an allelic series)
ACCGTGGA | 9.56 upbm affinity estimate (log intensity, higher = more binding, comparable within an allelic series)
CGCGGGCA | 9.67 upbm affinity estimate (log intensity, higher = more binding, comparable within an allelic series)
CTACCGGC | 9.49 upbm affinity estimate (log intensity, higher = more binding, comparable within an allelic series)
AGTAAGTA | 11.1 upbm affinity estimate (log intensity, higher = more binding, comparable within an allelic series)
AAAAAGTG | 11.2 upbm affinity estimate (log intensity, higher = more binding, comparable within an allelic series)
CAGACGCC | 9.62 upbm affinity estimate (log intensity, higher = more binding, comparable within an allelic series)
GCCGTGAA | 9.62 upbm affinity estimate (log intensity, higher = more binding, comparable within an allelic series)
GGTCAGAC | 9.52 upbm affinity estimate (log intensity, higher = more binding, comparable within an allelic series)
CACTCGTC | 10.8 upbm affinity estimate (log intensity, higher = more binding, comparable within an allelic series)
CCCGCCAG | 9.62 upbm affinity estimate (log intensity, higher = more binding, comparable within an allelic series)
